Records with an inconclusive call do not appear. Unmarked numbers belong to inactive results. Calls follow the shape of the dose curve; as a rule, active = well fitted curve in the direction sought with a large enough effect; inconclusive = small, poorly fitted or top-dose-only effect, or another doubt; inactive = no such curve, though single readings can be large or run the other way.

The experiment deals with Isocitrate dehydrogenase [NADP] cytoplasmic (Homo sapiens) (UniProt O75874). The experiment can be described thus: qHTS for Inhibitors of mutant isocitrate dehydrogenase 1 (IDH1): WT assay for probe SAR. Conditions: WT IDH1 enzyme, NADPH diaphorase/resazurin fluorescence; series mostly up to 100 µM; activity change, negative = inhibition: at the top concentration. The text has this: Malignant glioblastomas (WHO grade IV), including primary and secondary glioblastomas, are among the most lethal with a median survival of one year, and unfortunately they are also the most prevalent type of brain tumors. By and large the standard of care of gliomas remains the use of the oral alkylating agent temozolomide and radiotherapy following surgical tumor resection. There is an urgent unmet medical need for novel therapeutics for gliomas. IDH mutations occur in up to 70% of grade II-IV secondary glioblastomas, and IDH1 R132H is the most prevalent mutation. […] Wild-type (WT) IDH1 catalyzes the conversion of isocitrate to -ketoglutarate with the concomitant reduction of NADP+ to NADPH. In contrast, IDH1 R132H catalyzes the conversion of -ketoglutarate to 2-hydroxyglutarate (2-HG) with the concomitant oxidation of NADPH to NADP+ [5]. Recently, a second significant advancement for the field was the finding that IDH is an oncogene, and that its metabolic product 2-HG may contribute to the pathogenesis of IDH-mutated cancers. […] Although this link to cancer is tantalizing, the direct evidence of how 2-HG drives pathogenesis of gliomas and AML remains a subject of further research. The goal of this selectivity assay is to identify small-molecule inhibitors of WT IDH1 using a biochemical assay that measures product NADPH production through the use of a diaphorase/resazurin-coupled system. Inhibition of the WT IDH1 enzymatic reaction leads to a decrease in the amount of NADPH relative to a DMSO control and a concomitant decrease in the fluorescence of the diaphorase/resazurin enzyme product resorufin at 590 nm. Compounds were screened as concentration-titration series that ranged from 100 microM to 5 nM. NIH Molecular Libraries Probe Production Network [MLPCN] NIH Chemical Genomics Center [NCGC] MLSCN Grant: R03 DA032129 PI Name: Dr. Lenny Dang
Isocitrate dehydrogenase [NADP] cytoplasmic (Homo sapiens), sequence (O75874 whole entry, looked up): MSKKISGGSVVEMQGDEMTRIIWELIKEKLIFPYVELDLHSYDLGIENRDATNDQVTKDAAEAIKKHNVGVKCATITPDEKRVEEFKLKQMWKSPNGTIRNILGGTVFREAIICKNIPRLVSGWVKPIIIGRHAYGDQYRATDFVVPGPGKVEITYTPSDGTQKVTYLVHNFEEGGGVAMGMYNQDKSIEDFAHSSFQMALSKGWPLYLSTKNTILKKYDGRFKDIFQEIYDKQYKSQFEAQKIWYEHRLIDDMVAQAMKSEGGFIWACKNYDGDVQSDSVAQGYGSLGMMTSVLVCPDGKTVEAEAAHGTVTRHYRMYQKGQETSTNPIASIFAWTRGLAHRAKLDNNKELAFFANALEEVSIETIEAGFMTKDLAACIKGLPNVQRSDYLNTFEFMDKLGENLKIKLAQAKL
Compounds or DMSO were dispensed into black, solid 96-well plates at 1 microL/well. Then, 40 microL/well enzyme buffer was dispensed in 20 mM Tris buffer, pH 7.5, containing final concentrations of 10 mM MgCl2, 20 mM NaCl, 0.05% BSA, 2 mM beta-ME and […] WT IDH1. These were incubated at RT for 60 minutes. The substrate and detection buffer (10 microL; 20 mM Tris buffer, pH 7.5, containing final concentrations of 10 mM MgCl2, 20 mM NaCl, 0.05% BSA, 0.05 mM NADP+, 0.00053 mM diaphorase, 0.04 mM resazurin and 0.07 mM isocitrate) was added to start the enzymatic reaction. The reaction progressed for 30 minutes at RT and which point 25 microL/well of 2% SDS was added as a stop solution. Following 1 minute of shaking on an oribital shaker, the fluorescence intensity was monitored on a Spectramax M5 plate reader (Ex 544, Em 590, bodipy filter). The %Activity was determined from the corrected fluorescence values. As no specific WT IDH1 inhibitors have been identified in the literature, 1x (0.65 nM) and 0x WT IDH1 enzyme controls (untreated) were included to normalize %Activity of identified inhibitors; 0x enzyme values corresponded to 100%Activity (full inhibition), while 1x WT IDH1 enzyme values were used to normalize 0%Activity (no inhibition ). Concentration-response curves were fitted to the signals arising from the resulting fluorescence. The concentration-response curves were then classified based on curve quality (r2), response magnitude and degree of measured activity, and compounds were subsequently categorized based on their curve class. […] Keywords: Isocitrate dehydrogenase, IDH1, IDH1 R132H, 2-HG, 2-hydroxyglutarate, AML, glioma, MLSMR, MLPCN, NIH Roadmap, qHTS, NCGC
(In general: qHTS replaces the single test concentration by a dilution series.)
As to `COc1cccc(N(C(=O)Cc2cccs2)C(C(=O)NC2CCCC2)c2ccccc2)c1` (configuration not stated), the “activity change, negative = inhibition” value is -5.76%.

For the compound `O=C(NC1CCCCC1)C(c1ccncc1)N(C(=O)Cc1cccs1)c1cccc(F)c1` (configuration not stated), the “activity change, negative = inhibition” value is -7.26%.

In the case of `COc1cccc(C(C(=O)NC2CCCCC2)N(C(=O)c2cccs2)c2ccc3c(c2)OCO3)c1` (configuration not stated), the “activity change, negative = inhibition” value was -13.6%.

On to `O=C(NC1CCCC1)C(c1ccccc1)N(C(=O)Cc1cccs1)c1cccc(F)c1` (configuration not stated), for which the “activity change, negative = inhibition” value is -6.55%.

Regarding `Cc1ccccc1C(C(=O)NC1CCCC1)N(C(=O)Cc1cccs1)c1ccccc1` (configuration not stated), the “activity change, negative = inhibition” value was -12.6%.

For `Cc1ccc(C(C(=O)NC2CCCC2)N(C(=O)Cc2cccs2)c2cccc(F)c2)o1` (configuration not stated), the “activity change, negative = inhibition” value was -4.68%.

`Cc1ccccc1C(C(=O)NC1CCCCC1)N(C(=O)Cc1cccs1)C(C)C` (configuration not stated): the “activity change, negative = inhibition” value was -0.19%.

As to `Cc1ccccc1C(C(=O)NC1CCCCC1)N(C(=O)c1ccccn1)c1cccc(F)c1` (configuration not stated), the “activity change, negative = inhibition” value was -8.53%.

As for `COc1ccccc1CN(C(=O)Cc1cccs1)C(C(=O)NC1CCCCC1)c1ccccc1F` (configuration not stated), the “activity change, negative = inhibition” value was -8.28%.

In the case of `Cc1ccccc1C(C(=O)NC1CCCC1)N(C(=O)Cc1cccs1)c1ccccc1F` (configuration not stated), the “activity change, negative = inhibition” value was -15%.

For `COc1ccc(C(C(=O)NC2CCCC2)N(C(=O)Cc2cccs2)c2cccc(F)c2)cc1OC` (configuration not stated), the “activity change, negative = inhibition” value is -4.45%.

With `Cc1ccccc1C(C(=O)NCc1ccccc1)N(C(=O)Cc1cccs1)c1cccc(F)c1` (configuration not stated), the “activity change, negative = inhibition” value was -2.69%.

On to `COc1ccc(N(C(=O)C2COc3ccccc3O2)C(C(=O)NC2CCCCC2)c2ccccc2)cc1OC` (configuration not stated), for which the “activity change, negative = inhibition” value is -23.7%.

Turning to `COc1ccc(N(C(=O)Cn2cnc3ccccc32)C(C(=O)NC2CCCCC2)c2ccccc2)cc1` (configuration not stated), the “activity change, negative = inhibition” value is -10.3%.

Regarding `Cc1ccccc1C(C(=O)N(C)C1CCCCC1)N(C(=O)Cc1cccs1)c1cccc(F)c1` (configuration not stated), the “activity change, negative = inhibition” value is -5.27%.

With `Cc1ccccc1C(C(=O)NC1CCCCC1)N(C(=O)CNS(=O)(=O)c1ccccc1)c1cccc(F)c1` (configuration not stated), the “activity change, negative = inhibition” value is -28.3%.

For the compound `COc1ccc(N(C(=O)Cc2cccs2)C(C(=O)NC2CCCC2)c2ccccc2C)cc1OC` (configuration not stated), the “activity change, negative = inhibition” value was -8.38%.

As for `O=C(NC1CCCCC1)C(C1CCCC1)N(C(=O)Cc1cccs1)c1cccc(F)c1` (configuration not stated), the “activity change, negative = inhibition” value is -4.81%.

On to `O=C(NC1CCCC1)C(c1cccs1)N(C(=O)Cc1cccs1)c1cccc(F)c1` (configuration not stated), for which the “activity change, negative = inhibition” value was -4.71%.

`COc1cc(OC)cc(N(C(=O)Cc2cccs2)C(C(=O)NC2CCCC2)c2ccccc2C)c1` (configuration not stated): the “activity change, negative = inhibition” value is -4.77%.

Turning to `Cc1nc(C)c(C(=O)N(c2cccc(F)c2)C(C(=O)NC2CCCCC2)c2ccccc2)s1` (configuration not stated), the “activity change, negative = inhibition” value was -3.93%.

`Cc1ccccc1C(C(=O)NC(C)(C)C)N(C(=O)Cc1cccs1)c1cccc(F)c1` (configuration not stated): the “activity change, negative = inhibition” value is -7.04%.

The values above are taken from PubChem BioAssay AID624021 (National Center for Advancing Translational Sciences (NCATS), 2012).
